# Assay results published in PubChem BioAssay (EPA / NIEHS).
# Calls of active or inactive are those of the source. The calls were made as follows: active = hit-call score of the fitted dose curve at least 0.9, where 1 is the maximum; inactive = score below 0.9.
# Test: ATG_E_Box_CIS: Attagene CIS-FACTORIAL HepG2 Assay for human Enhancer Box (E-box) (AID 2282936)
# Conditions: HepG2 E-box cis-reporter transcription, actives raise or lower the signal
# In short: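 E-box-driven reporter transcripts measured in transiently transfected HepG2 after 24 h exposure: RNA reverse-transcribed, PCR-amplified, fluorescently labelled, digested and resolved by capillary electrophoresis. Gain or loss relative to DMSO.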
Structure (SMILES),outcome,AC50
COc1ccc(OC)c(OC)c1,inactive,–
COCCCOc1ccnc(CS(=O)c2nc3ccccc3[nH]2)c1C (stereo unspecified),inactive,–
C=C(C)C(=O)O[C@H]1C[C@@H]2CC[C@@]1(C)C2(C)C,–,147 µM (active)
CO[Si](C)(OC)c1ccccc1,inactive,–
CC(=O)Nc1ccccc1O,inactive,–
CCCCN,inactive,–
OC[C@H]1O[C@H](O[C@]2(CCl)O[C@H](CCl)[C@@H](O)[C@@H]2O)[C@H](O)[C@@H](O)[C@H]1Cl,inactive,–
Cc1ccc(S)cc1,inactive,–
CC(=O)O[C@]1(C(C)=O)CC[C@H]2[C@@H]3C[C@H](C)C4=CC(=O)CC[C@]4(C)[C@H]3CC[C@@]21C,inactive,–
Nc1nc2ccc([N+](=O)[O-])cc2s1,inactive,–
OCCOCCOCCOCCO,inactive,–
OCc1cccnc1,inactive,–
CCCCCC(CO)CCC (stereo unspecified),inactive,–
C[C@H]1C[C@H]2[C@@H]3CCC4=CC(=O)C=C[C@]4(C)[C@@]3(F)[C@@H](O)C[C@]2(C)[C@@]1(O)C(=O)COP(=O)(O)O,inactive,–
NCCCN1CCOCC1,inactive,–
COc1ccc(O)cc1,inactive,–
CC(C)C1CCC(O)CC1 (stereo unspecified),inactive,–
CCCCCC(=O)OCCc1ccccc1,inactive,–
CCOC(=S)SSC(=S)OCC,inactive,–

Structure (SMILES),outcome,AC50
CCOC(=O)c1ccccc1OC,inactive,–
O=Cc1ccc(Cl)c([N+](=O)[O-])c1,–,47.7 µM (active)
S=C(S)NCCNC(=S)S,inactive,–
CCCCCCCCCCCCCC(=O)O,inactive,–
CC1(C)C(=O)N(Br)C(=O)N1Cl,inactive,–
CCCC(=O)c1cc(O)c(O)cc1O,inactive,–
NCCNCCN,inactive,–
CC(C)c1cccc(O)c1,inactive,–
CC(=O)c1c(C)cc(C(C)(C)C)cc1C,inactive,–
O=C(O)c1cn(-c2ccc(F)cc2)c2cc(N3CCNCC3)c(F)cc2c1=O,inactive,–
Clc1sc(Cl)c(Cl)c1Cl,inactive,–
CC1CC(OC(=O)c2ccccc2O)CC(C)(C)C1 (stereo unspecified),inactive,–
O=C1CCCCCCCCCCOCCCCO1,inactive,–
C=COCCOCCOCCOC=C,inactive,–
Cc1c(Cl)c(=O)oc2cc(O)ccc12,inactive,–
CNCCCC12CCC(c3ccccc31)c1ccccc12,inactive,–
CCO[Si](CCCS)(OCC)OCC,inactive,–
COc1cc2ncnc(Nc3cccc(Cl)c3)c2cc1OC,inactive,–

# Test: ATG_M_61_CIS: Attagene CIS-FACTORIAL HepG2 Assay for M61 Transcription Factor (Internal Marker) (AID 2282937)
# Conditions: HepG2 Attagene CIS-FACTORIAL M61 internal marker reporter; actives raise or lower the signal
# In short: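 Readout: fluorescent reporter mRNA fragments resolved by capillary electrophoresis after RT-PCR. Transiently transfected human HepG2 cells carried MRTU constructs reporting endogenous TF activity; 24 h chemical exposure; gain or loss of signal fitted relative to DMSO.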
row,Structure (SMILES),outcome
1,COc1ccc(OC)c(OC)c1,inactive
2,COCCCOc1ccnc(CS(=O)c2nc3ccccc3[nH]2)c1C (stereo unspecified),inactive
3,C=C(C)C(=O)O[C@H]1C[C@@H]2CC[C@@]1(C)C2(C)C,inactive
4,CO[Si](C)(OC)c1ccccc1,inactive
5,CC(=O)Nc1ccccc1O,inactive
6,CCCCN,inactive
7,OC[C@H]1O[C@H](O[C@]2(CCl)O[C@H](CCl)[C@@H](O)[C@@H]2O)[C@H](O)[C@@H](O)[C@H]1Cl,inactive
8,Cc1ccc(S)cc1,inactive
9,CC(=O)O[C@]1(C(C)=O)CC[C@H]2[C@@H]3C[C@H](C)C4=CC(=O)CC[C@]4(C)[C@H]3CC[C@@]21C,inactive
10,Nc1nc2ccc([N+](=O)[O-])cc2s1,inactive
11,OCCOCCOCCOCCO,inactive
12,OCc1cccnc1,inactive
13,CCCCCC(CO)CCC (stereo unspecified),inactive
14,C[C@H]1C[C@H]2[C@@H]3CCC4=CC(=O)C=C[C@]4(C)[C@@]3(F)[C@@H](O)C[C@]2(C)[C@@]1(O)C(=O)COP(=O)(O)O,inactive
15,NCCCN1CCOCC1,inactive
16,COc1ccc(O)cc1,inactive
17,CC(C)C1CCC(O)CC1 (stereo unspecified),inactive
18,CCCCCC(=O)OCCc1ccccc1,inactive
19,CCOC(=S)SSC(=S)OCC,inactive

row,Structure (SMILES),outcome
1,CCOC(=O)c1ccccc1OC,inactive
2,O=Cc1ccc(Cl)c([N+](=O)[O-])c1,inactive
3,S=C(S)NCCNC(=S)S,inactive
4,CCCCCCCCCCCCCC(=O)O,inactive
5,CC1(C)C(=O)N(Br)C(=O)N1Cl,inactive
6,CCCC(=O)c1cc(O)c(O)cc1O,inactive
7,NCCNCCN,inactive
8,CC(C)c1cccc(O)c1,inactive
9,CC(=O)c1c(C)cc(C(C)(C)C)cc1C,inactive
10,O=C(O)c1cn(-c2ccc(F)cc2)c2cc(N3CCNCC3)c(F)cc2c1=O,inactive
11,Clc1sc(Cl)c(Cl)c1Cl,inactive
12,CC1CC(OC(=O)c2ccccc2O)CC(C)(C)C1 (stereo unspecified),inactive
13,O=C1CCCCCCCCCCOCCCCO1,inactive
14,C=COCCOCCOCCOC=C,inactive
15,Cc1c(Cl)c(=O)oc2cc(O)ccc12,inactive
16,COc1nc(C)nc(N)n1,inactive
17,CNCCCC12CCC(c3ccccc31)c1ccccc12,inactive
18,CCO[Si](CCCS)(OCC)OCC,inactive
19,COc1cc2ncnc(Nc3cccc(Cl)c3)c2cc1OC,inactive

# Test: ATG_EGR_CIS: Attagene CIS-FACTORIAL HepG2 Assay for human Early Growth Response 1 (EGR1) (AID 2282938)
# Conditions: HepG2 Attagene CIS-FACTORIAL EGR reporter mRNA; actives raise or lower the signal
# In short: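 Read-out: fluorescent reporter-mRNA fragments resolved by capillary electrophoresis after RT-PCR, 24 h post-dose in transiently transfected HepG2. Endogenous transcription-factor activity reported via cis-element-regulated reporter units; gain or loss fitted relative to DMSO.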
row,Structure (SMILES),outcome
1,CCCCCC(=O)OCCc1ccccc1,inactive
2,COc1nc(C)nc(N)n1,inactive
3,CCO[Si](CCCS)(OCC)OCC,inactive

# Test: ATG_M_19_CIS: Attagene CIS-FACTORIAL HepG2 Assay for M19 Transcription Factor (Internal Marker) (AID 2282939)
# Conditions: HepG2 Attagene CIS-FACTORIAL M19 internal marker reporter; actives raise or lower the signal
# In short: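 Transfect HepG2 with MRTU reporter library → dose chemical, 24 h → isolate total RNA, reverse-transcribe with oligo(dT) → PCR, 6-FAM label, HpaI cut (2 h, 37 C) → capillary electrophoresis. Bidirectional fit vs DMSO.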
row,Structure (SMILES),outcome
1,COc1ccc(OC)c(OC)c1,inactive
2,COCCCOc1ccnc(CS(=O)c2nc3ccccc3[nH]2)c1C (stereo unspecified),inactive
3,C=C(C)C(=O)O[C@H]1C[C@@H]2CC[C@@]1(C)C2(C)C,inactive
4,CO[Si](C)(OC)c1ccccc1,inactive
5,CC(=O)Nc1ccccc1O,inactive
6,CCCCN,inactive
7,OC[C@H]1O[C@H](O[C@]2(CCl)O[C@H](CCl)[C@@H](O)[C@@H]2O)[C@H](O)[C@@H](O)[C@H]1Cl,inactive
8,Cc1ccc(S)cc1,inactive
9,CC(=O)O[C@]1(C(C)=O)CC[C@H]2[C@@H]3C[C@H](C)C4=CC(=O)CC[C@]4(C)[C@H]3CC[C@@]21C,inactive
10,Nc1nc2ccc([N+](=O)[O-])cc2s1,inactive
11,OCCOCCOCCOCCO,inactive
12,OCc1cccnc1,inactive
13,CCCCCC(CO)CCC (stereo unspecified),inactive
14,C[C@H]1C[C@H]2[C@@H]3CCC4=CC(=O)C=C[C@]4(C)[C@@]3(F)[C@@H](O)C[C@]2(C)[C@@]1(O)C(=O)COP(=O)(O)O,inactive
15,NCCCN1CCOCC1,inactive
16,COc1ccc(O)cc1,inactive
17,CC(C)C1CCC(O)CC1 (stereo unspecified),inactive

row,Structure (SMILES),outcome
1,CCOC(=S)SSC(=S)OCC,inactive
2,CCOC(=O)c1ccccc1OC,inactive
3,O=Cc1ccc(Cl)c([N+](=O)[O-])c1,inactive
4,S=C(S)NCCNC(=S)S,inactive
5,CCCCCCCCCCCCCC(=O)O,inactive
6,CC1(C)C(=O)N(Br)C(=O)N1Cl,inactive
7,CCCC(=O)c1cc(O)c(O)cc1O,inactive
8,NCCNCCN,inactive
9,CC(C)c1cccc(O)c1,inactive
10,O=C(O)c1cn(-c2ccc(F)cc2)c2cc(N3CCNCC3)c(F)cc2c1=O,inactive
11,Clc1sc(Cl)c(Cl)c1Cl,inactive
12,O=C1CCCCCCCCCCOCCCCO1,inactive
13,C=COCCOCCOCCOC=C,inactive
14,COc1nc(C)nc(N)n1,inactive
15,CNCCCC12CCC(c3ccccc31)c1ccccc12,inactive
16,COc1cc2ncnc(Nc3cccc(Cl)c3)c2cc1OC,inactive
